Structures can show the parent of a compound that is named as a salt.

This assay concerns Staphylococcus aureus Sa2 (MRSA, cystic fibrosis isolate). The experiment in a line: growth reduction vs untreated control (viable cell count); higher = stronger antibacterial activity; extreme values may be limits of the assay. The settings on record: 0.1 mM; 24 h. As for the experimental part:
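Single-dose screen of the MedChem Express Drug Repurposing Library (0.1 mM, 1% DMSO) against planktonic MRSA S. aureus Sa2 (CF isolate) in TSB in 96-well plates, 37 °C aerobic, 24 h. Assays were run in triplicate and repeated twice.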
In turn, `CN[C@H]1CN(c2ccc3c(=O)c(C(=O)O)cn(-c4nccs4)c3n2)C[C@@H]1OC` [Voreloxin (Hydrochloride)] had a growth reduction of 100%.
`Cc1ccc(C(=O)N(CCCN)[C@@H](c2oc3cc(Cl)ccc3c(=O)c2Cc2ccccc2)C(C)C)cc1`: the growth reduction is 100%.
With `O=C(O)Cc1ccc(Cc2cc(-c3cccc(Cl)c3)nc(C(F)(F)F)c2)cc1`, the growth reduction was determined as 100%.
`CC(=O)O[C@]1(C(C)=O)CC[C@H]2[C@@H]3C=C(C)C4=CC(=O)CC[C@]4(C)[C@H]3CC[C@@]21C` [Megestrol acetate] gave a growth reduction of 91%.
Consider `Cc1cc2c(F)c(Oc3ncnn4cc(OC[C@@H](C)OC(=O)[C@H](C)N)c(C)c34)ccc2[nH]1` [Brivanib (alaninate)], for which the growth reduction is 100%.
In the case of `CCCCCc1ccc(C=CC(=O)Nc2ccccc2C(=O)O)cc1` [N-(p-amylcinnamoyl) Anthranilic Acid], the growth reduction was 100%.
On to `Cc1c2c(nn1C)CSCc1cc(n(C)n1)CSc1cc(c3ccccc3c1)OCCCc1c(C(=O)O)n(C)c3c-2c(Cl)ccc13`, for which the growth reduction amounted to 100%.
With `O=c1nc(OC[C@@H]2COCCO2)cc2n1CCc1cc(C#CC3CC3)ccc1-2`, the growth reduction was 93%.
With `NC(=O)N1CCC(CC(=O)N2CCC([C@H]3c4ncc(Br)cc4CCc4cc(Cl)cc(Br)c43)CC2)CC1` [Lonafarnib] the figure was 96%.
In turn, `C[C@@H](O[C@H]1OCCN(Cc2n[nH]c(=O)[nH]2)[C@H]1c1ccc(F)cc1)c1cc(C(F)(F)F)cc(C(F)(F)F)c1` [Aprepitant] displayed a growth reduction of 100%.
`CC1(C)S[C@@H]2[C@H](NC(=O)[C@H](N)c3ccccc3)C(=O)N2[C@H]1C(=O)OCOC(=O)[C@@H]1N2C(=O)C[C@H]2S(=O)(=O)C1(C)C` [Sultamicillin (tosylate)] gave a growth reduction of 100%.
In the case of `CCCCCCCOc1ccc(CCC(N)(CO)CO)cc1C(F)(F)F` [Amiselimod (hydrochloride)], the growth reduction is 100%.
With `C=CC(=O)Nc1cc(Nc2nccc(-c3cn(C4CC4)c4ccccc34)n2)c(OC)cc1N(C)CCN(C)C` [Almonertinib (hydrochloride)] the figure was 100%.
In turn, `CC(C)c1c(C(=O)Nc2ccccc2)c(-c2ccccc2)c(-c2ccc(F)cc2)n1CC[C@@H](O)C[C@@H](O)CC(=O)O` [Atorvastatin (hemicalcium salt)] yielded a growth reduction of 98%.
`Nc1ccn([C@@H]2O[C@H](CO)[C@@H](O)C2(F)F)c(=O)n1` [Gemcitabine (hydrochloride)] returned a growth reduction of 100%.
Molecule `COc1cc(NS(C)(=O)=O)ccc1Nc1c2ccccc2nc2ccccc12` [Amsacrine (hydrochloride)] displayed a growth reduction of 100%.
Molecule `CCN(C/C=C\c1ccc(C2CCCCC2)c(Cl)c1)C1CCCCC1` came in with a growth reduction of 99%.
Molecule `OCc1cc([C@@H](O)CNCCCCCCOCCOCc2c(Cl)cccc2Cl)ccc1O` [Vilanterol] yielded a growth reduction of 100%.
With `Cc1ccc(Sc2ccccc2N2CCNCC2)c(C)c1` [Vortioxetine] the figure was 100%; with `CNCc1ccc(C)c(NC(=O)c2ccc(Nc3nc(-c4ccccc4)c4ccccc4n3)cc2)c1`, 100%; with `Cc1cccc(/C=N/Nc2cc(N3CCOCC3)nc(OCCc3ccccn3)n2)c1` [Apilimod (mesylate)], 93%.
With `N=C(N)c1ccc(OCCCCCOc2ccc(C(=N)N)cc2)cc1` [Pentamidine (isethionate)] the figure was 100%; with `CC1(C)CCC(C)(C)c2cc(NC(=O)c3ccc(C(=O)O)cc3)ccc21` [Tamibarotene], 100%.
With `C[C@@H]1CCc2ncc(F)cc2[C@H]2CCCN2c2ccn3ncc(c3n2)C(=O)N1` [Selitrectinib] the figure was 97%.
For the molecule `CCN(CC)CCNC(=O)c1c(C)[nH]c(/C=C2\C(=O)Nc3ccc(-c4csc(-c5ccccc5)n4)cc32)c1C` [Amcasertib], the growth reduction was determined as 100%.
In turn, `O=C(Nc1ncc(SCCN2CCCC2)s1)[C@]1(c2ccc(S(=O)(=O)C3CC3)cc2)C[C@H]1C1CCCCC1` [Globalagliatin] gave a growth reduction of 100%.
With `C#C[C@]1(O)CC[C@H]2[C@@H]3CCC4=CCCC[C@@H]4[C@H]3C(=C)C[C@@]21CC` [Desogestrel] the figure was 100%.
`C=C[C@@](C)(/C=C/c1ccc(O)cc1)CCC=C(C)C` [Bakuchiol]: the growth reduction came to 100%.
With `Cc1ccc2c(=O)c3cccc(CC(=O)O)c3oc2c1C` [Vadimezan] the figure was 100%.
Regarding `CCCCCCCCc1ccc(CCC(N)(CO)CO)cc1` [Fingolimod (hydrochloride)], the growth reduction was 100%.
In turn, `CC(C)=CCC/C(C)=C/CC/C(C)=C/CSc1ccccc1C(=O)O` [Salirasib] yielded a growth reduction of 100%.
In turn, `Clc1ccc(CCC(Cn2ccnc2)Sc2c(Cl)cccc2Cl)cc1` (stereo not given) [Butoconazole (nitrate)] gave a growth reduction of 100%.
`Cn1cc(-c2ccncc2)c(-c2ccc(OCc3ccc4ccccc4n3)cc2)n1` [Mardepodect]: the growth reduction turned out to be 93%.
Molecule `NC(=O)C1=C(O)[C@@]2(O)C(=O)C3=C(O)c4c(O)cccc4C[C@H]3C[C@H]2CC1=O` [Incyclinide] returned a growth reduction of 100%.
`CC(C)COc1ccc(CNC(=O)N(Cc2ccc(F)cc2)C2CCN(C)CC2)cc1` [Pimavanserin]: the growth reduction turned out to be 100%.
In turn, `COc1ccc2c(c1OCc1ccccc1)C[C@@H](C(=O)O)N(C(=O)C(c1ccccc1)c1ccccc1)C2` [Olodanrigan] yielded a growth reduction of 100%.
`CCOc1cc2ncc(C#N)c(Nc3ccc(F)c(Cl)c3)c2cc1NC(=O)/C=C/CN(C)C` [Pelitinib] registered a growth reduction of 97%.
For `Nc1ccc2cc3ccc(N)cc3nc2c1` [Proflavine (hemisulfate)], the growth reduction came out at 100%.
In the case of `Cc1ccc(C(=O)N(CCCN)[C@@H](c2nc3cc(Cl)ccc3c(=O)n2Cc2ccccc2)C(C)C)cc1` [Ispinesib], the growth reduction was 100%.
In turn, `COc1cccc(OC)c1-c1cc(C(=O)NC2(C(=O)O)C3CC4CC(C3)CC2C4)nn1-c1ccnc2cc(Cl)ccc12` (stereo not given) [Meclinertant] had a growth reduction of 100%.

The values above are taken from the supplement of paper PMC12024424.
